Experimental data published in PubChem BioAssay (NCI).
About 83,000 compounds went through this panel and 20% of them were active in at least one assay; those are over-represented in the sample as a whole.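 Interpretation: 100, growth as untreated; towards 0, rising growth inhibition; 0, no net growth; 0 to -100, cell death. Compounds scoring below 10 were considered active.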 The source made the active and inactive calls.

Assays:
Experiment in all cases: NCI-60 one-dose screen, 48 h (100 = growth as untreated, 0 = no growth, -100 = all killed)
[1] = test system: SR leukemia; conditions: 10 µM unless noted
[2] = test system: RPMI-8226 leukemia; conditions: 10 µM unless noted
[3] = test system: OVCAR-8 ovarian; conditions: 10 µM unless noted
[4] = test system: OVCAR-5 ovarian; conditions: 10 µM unless noted
[5] = test system: OVCAR-4 ovarian; conditions: 10 µM unless noted
[6] = test system: SK-OV-3 ovarian; conditions: 10 µM unless noted
[7] = test system: IGROV1 ovarian; conditions: 10 µM unless noted
[8] = test system: OVCAR-3 ovarian; conditions: 10 µM unless noted
[9] = test system: NCI/ADR-RES ovarian; conditions: 10 µM unless noted
[10] = test system: T-47D breast; conditions: 10 µM unless noted
[11] = test system: MDA-MB-435 melanoma; conditions: 10 µM unless noted
[12] = test system: SW-620 colon; conditions: 10 µM unless noted
[13] = test system: MCF7 breast; conditions: 10 µM unless noted
[14] = test system: HCT-116 colon; conditions: 10 µM unless noted
[15] = test system: KM12 colon; conditions: 10 µM unless noted
[16] = test system: HS 578T breast; conditions: 10 µM
[17] = test system: BT-549 breast; conditions: 10 µM unless noted
[18] = test system: HCC-2998 colon; conditions: 10 µM

Measured: growth

Clc1nc(Cl)c2ncn(CC#CCn3cnc4c(Cl)nc(Cl)nc43)c2n1
inactive: [6] 87.5% | [9] 59.8%
active: [1] -52.6% | [2] -56.6% | [3] -34.8% | [4] -2.99% | [5] -70.8% | [7] -75.4% | [8] -90.9% | [10] -21.5% | [11] 4.04% | [12] -44.7% | [13] -22.8% | [14] -34.6% | [15] -45.8%

COc1cc2nc(Nc3cccc(Cl)c3)nc(N)c2cc1OC
inactive: [1] 67.4% | [2] 35.7% | [3] 87.4% | [4] 111% | [5] 72.7% | [7] 64.5% | [8] 89.2% | [16] 109% | [9] 74.1% | [10] 84.5% | [17] 78.6% | [11] 84.7% | [12] 83.6% | [13] 81.5% | [14] 33.7% | [15] 61.4%
active: [18] -59.3%

Clc1ccc(C(Cn2ccnc2)OCc2ccsc2Cl)c(Cl)c1 (stereo not given)
inactive: [1] 17.3% | [2] 37.6% | [3] 57.2% | [4] 68.9% | [5] 52.7% | [7] 40.9% | [8] 55.7% | [16] 30.8% | [9] 23.1% | [10] 43.5% | [17] 40% | [12] 45.1% | [13] 43.7% | [14] 26.3% | [18] 53.8% | [15] 24.6%
active: [11] -0.595%

O=C(N/N=C/c1ccc(Cl)cc1)c1cc(-c2cc3ccccc3o2)nn1-c1ccccc1
inactive: [1] 87.9% | [2] 47.6% | [3] 93.7% | [4] 101% | [5] 87.3% | [6] 94% | [7] 65.9% | [8] 106% | [9] 93.4% | [10] 85.6% | [11] 103% | [12] 101% | [13] 85.6% | [14] 92.3% | [15] 102%

C=CC[n+]1c(/C=C2\Sc3ccccc3N2C)sc(-c2ccccc2)c1-c1ccccc1
active: [1] 1.88% | [2] 0.0474% | [10] 5.7% | [11] 5.39% | [13] 6.39%
inactive: [3] 15.1% | [4] 21.9% | [5] 23.8% | [7] 36.7% | [8] 15.1% | [16] 56.9% | [9] 85% | [17] 11.9% | [12] 22.1% | [14] 12% | [18] 29.4%

O=C(CNc1nnc(-c2ccc(Cl)cc2)o1)Nc1ccc(-c2nc3ccccc3s2)cc1
inactive: [1] 71.8% | [2] 95.4% | [3] 103% | [4] 116% | [5] 103% | [6] 117% | [7] 94.1% | [8] 97.7% | [10] 79.9% | [17] 87% | [11] 97.1% | [12] 110% | [13] 34.5% | [14] 89.8% | [18] 93.5% | [15] 97%

C=CC(=O)Nc1cccc(Oc2nc(Nc3ccc(N4CCN(C)CC4)cc3)nc3ccsc23)c1
active: [1] -23.5% | [2] -29.8% | [3] -38.8% | [4] 8.45% | [5] -63.6% | [6] -2.6% | [7] -69.9% | [8] -80.7% | [10] -51% | [17] -37.5% | [11] -93.3% | [12] -62.2% | [13] -60.9% | [14] -89.2% | [15] -79.1%

COc1cc(F)c(F)c(Nc2ccc(I)cc2F)c1NS(=O)(=O)C1(C[C@H](O)CO)CC1
active: [7] 9.36% | [18] -23.6%
inactive: [1] 57.7% | [2] 37.8% | [3] 45.7% | [4] 13.5% | [5] 46% | [6] 51.3% | [8] 83.1% | [10] 22.6% | [17] 62.1% | [11] 24.3% | [12] 19.3% | [13] 61.5% | [14] 11.2% | [15] 24.2%

COC(=O)CCCNc1c(-c2c(O)c(O)cc3c(O)c(-c4c(C)cc5c(-c6nc7ccccn7c6NCCCC(=O)OC)c(O)c(O)cc5c4O)c(C)cc23)nc2ccccn12
inactive: [1] 24.3% | [2] 22.5% | [3] 51.4% | [4] 119% | [5] 98.6% | [7] 34.8% | [8] 64.6% | [16] 34.5% | [9] 100% | [10] 26.1% | [17] 16% | [11] 20.7% | [12] 60.1% | [13] 18.2% | [18] 71.6% | [15] 31.8%
active: [14] 7.23%

COc1ccc(C2OC(c3cc(-c4cc5ccccc5o4)nn3-c3ccccc3)=NN2C(C)=O)cc1 (stereo not given)
inactive: [1] 93.1% | [2] 101% | [3] 99.5% | [4] 94% | [5] 96.3% | [6] 103% | [7] 89.4% | [8] 95.3% | [9] 92.2% | [10] 86.5% | [17] 97.2% | [11] 108% | [13] 100% | [14] 88.6% | [15] 107%

NC(=O)c1c(OCc2c(F)cc(Br)cc2F)nsc1NC(=O)NCCCCN1CCCC1
active: [1] -34.4% | [2] -26.3% | [4] -14.8% | [5] -41.6% | [7] -32.4% | [8] -34.1% | [10] -45.1% | [17] -51.2% | [11] -58.9% | [13] 1.88% | [14] -37.9% | [18] -13.8% | [15] -4.19%
inactive: [3] 19.4% | [6] 52.2%

CCN1CCN(c2cc(C)nc(N(CCCNc3ccnc4cc(Cl)ccc34)Cc3cccs3)n2)CC1
active: [1] -34% | [2] -33.6% | [8] -2.11% | [16] -22.4% | [10] -18.7% | [17] -20.6% | [11] -79.8% | [12] -8.17% | [18] -27.2%
inactive: [3] 15.7% | [4] 69.8% | [5] 30.4% | [7] 10.3% | [9] 28.5% | [13] 12.3% | [14] 10.8% | [15] 35.4%

COc1cc2ncnc(Nc3ccc(O)cc3)c2cc1OC
active: [6] 5.29%
inactive: [1] 27.1% | [2] 97.2% | [3] 70.7% | [4] 59.2% | [5] 88.1% | [7] 38.2% | [8] 87.4% | [10] 53.9% | [17] 80% | [11] 91.6% | [12] 112% | [13] 90.4% | [14] 75.3% | [18] 100%

C[C@@H](Oc1cc(-c2cnn(C3CCNCC3)c2)cnc1N)c1c(Cl)ccc(F)c1Cl
active: [1] -35.7% | [2] -43.3% | [3] -27.5% | [4] -28.7% | [5] -23.9% | [6] -39.4% | [7] -24.5% | [8] 6.67% | [10] -65.8% | [17] -42.3% | [11] -90.6% | [12] -59.9% | [13] -66.1% | [14] -73.1% | [18] -73.2% | [15] -61.2%

Cc1sc2c(c1C)c(=O)nc1c(-c3nc(-c4ccccc4)cs3)n[nH]n12
inactive: [1] 90.5% | [2] 93.8% | [3] 99.8% | [4] 109% | [5] 106% | [7] 96.9% | [8] 96.4% | [16] 93.4% | [9] 96.1% | [10] 83.9% | [17] 110% | [11] 107% | [12] 97.3% | [13] 91.2% | [14] 100% | [18] 101% | [15] 99.4%

O=C1CC(c2cccc(F)c2)c2c(n[nH]c2-c2ccc(Cl)cc2)N1 (stereo not given)
inactive: [1] 89.3% | [2] 81.8% | [3] 85.9% | [4] 84.7% | [5] 95.4% | [6] 86.4% | [7] 101% | [8] 100% | [10] 55.8% | [17] 92.4% | [11] 99.5% | [12] 114% | [13] 96.5% | [14] 74.4% | [18] 102% | [15] 91.7%

ClCc1ccc(-c2ccc(Cn3cnc4c(Cl)nc(Cl)nc43)cc2)cc1
inactive: [4] 57.8% | [5] 21.7% | [6] 87.8% | [9] 20.8%
active: [1] 8.65% | [2] -47.4% | [3] -40% | [7] -64.4% | [8] -93.1% | [10] -23.5% | [11] 4.56% | [12] -31.6% | [13] -31.8% | [14] -59.6% | [15] -66.9%
